Records with an inconclusive call do not appear. Unmarked numbers belong to inactive results. The source made the active and inactive calls. Calls follow the shape of the dose curve; as a rule, active = well fitted activation curve with a large enough effect; inconclusive = small, poorly fitted or top-dose-only effect; inactive = no such curve, though single readings can be large or run the other way.
Potency is read from the fitted curve at half-maximal effect.

The nature of this assay: qHTS assay for re-activators of p53 using a Luc reporter: Hit Validation. Also: nearly all actives have a fitted effect of over 75% in size. As to activation: 0% is about no effect. The note with it: p53-responsive luciferase reporter cells, luminescence, H1299 line expressing heat-sensitive Ala138Val p53; series mostly up to 46.1 µM. An outline of the steps: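 H1299 (p53-null) cells stably carrying p53-A138V and a BP100-luciferase reporter, 1000 cells/well, treated 24 h at 37 deg C. Compounds at several concentrations, 1:5 dilution; nocodazole control; luminescence read after 10 min with detection reagent.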
Turning to `CC1CC1C(=O)Nc1nc2ccc(S(C)(=O)=O)cc2s1` (stereo not drawn), the Potency result is “inactive”.
For `O=C(Nc1nc2ccccc2s1)c1ccc2c(c1)OCO2`, the Potency is 0.206 µM (active).
The same measure, in the same setting: for `COc1ccc(N2C(=O)CC(Cc3ccc(Br)cc3)C2=O)cc1` (stereo not drawn) the value was “inactive”; for `C/C(=N\NC(=O)c1ccccc1)c1ccc(NC(=O)c2cccs2)cc1`, “inactive”; for `Nc1nc(-c2ccc([N+](=O)[O-])cc2)cs1`, “inactive”.
In the case of `COCCn1c(C)cc(C(=O)CSc2nc3ccccc3s2)c1C`, the activation was 130% [at 9.22 µM].
Still for that read-out and setting: for `CCOC(=O)N1CCN(S(=O)(=O)c2ccc(C(=O)NNc3nc4cc(C)cc(C)c4s3)cc2)CC1` the value was 6.68% [at 9.22 µM].
In the case of `Oc1c(CN2CCOCC2)cc(COCc2ccccc2)c2cccnc12`, the Potency result is “inactive”.
On the same count and under the same terms, for `Cc1nc2cc(-c3ccccc3)nn2c(N)c1-c1ccccc1` the value was 0.411 µM (active).
The same measure, in the same setting: for `CN(C(=O)NC(=O)C1=C(N2CCOCC2)/C(=C/c2ccccc2)CC1)S(C)(=O)=O` the value was “inactive”; for `CC1CCN(C2=C(NS(=O)(=O)c3ccc(Br)cc3)C(=O)c3ccccc3C2=O)CC1`, “inactive”.
The same measure, in the same setting: for `CN(CC(=O)Nc1ccc(Cl)c(Cl)c1)C(=O)C1CCCC1` the value was “inactive”.
On to `COC(=O)c1ccc(-c2nc(-c3cccs3)no2)cc1`, for which the Potency was 0.146 µM (active).
Same read-out and setting: with `CCOc1ccc(-c2nnc(SCC(=O)N3CCNC3=O)o2)cc1` the figure was 2.06 µM (active); with `O=C(Nc1cccc(O)c1)C(=O)Nc1ccccn1`, 2.31 µM (active); with `O=C1NC(c2ccc(Br)cc2)=N/C1=C/c1ccco1`, 0.58 µM (active).
On the same count and under the same terms, with `COc1ccc(N2CCN(C(=O)COC(=O)c3ccc(OC(F)F)cc3)CC2)cc1` the entry was “inactive”.
Still for that read-out and setting: with `CNC(=S)N/N=C/c1cc(Br)cc(Br)c1O` the entry was “inactive”; with `CC(C)(C)OC(=O)N1CCC(C(=O)Nc2ccc3c(c2)CCC3)CC1`, 23.1 µM (active).
As to `O=C(NNC(=O)C1CCCO1)c1ccccc1Cl` (stereo not drawn), the Potency entry is “inactive”.
The same measure, in the same setting: for `Cc1ccc(OCCN2CCOCC2)cc1C` the value was “inactive”; for `COc1cccc(NC(=O)CCN2CCOCC2)c1`, “inactive”; for `Cc1ccc(NC(=S)NC(=O)C2CCCC2)c(Br)c1`, 3.66 µM (active).
On the same count and under the same terms, for `O=C(COC(=O)c1ccc(-c2nnc(-c3ccccc3)o2)cc1)c1ccccc1` the value was 2.91 µM (active); for `COc1ccc(C(C#N)N2N=C(c3ccccc3)CC2c2ccccc2)cc1OC` (stereo not drawn), “inactive”.
In the case of `CN1CCN(C(=O)CCCN2C(=O)/C(=C/c3ccc(Cl)cc3)SC2=S)CC1`, the Potency was 9.2 µM (active).
With `O=C(Nc1ccc(N2CCCCCC2)cc1)c1ccc[nH]1`, the Potency was 1.16 µM (active).
On the same count and under the same terms, with `Cc1ccc(CSc2nc3ccncc3[nH]2)cc1` the entry was “inactive”; with `C/C(=N/NC(=O)c1ccc2c(c1)OCO2)c1ccc(NC(=O)C(F)(F)F)cc1`, 9.2 µM (active).
Still for that read-out and setting: for `c1ccc2oc(C3=NNC(=NC4CC4)SC3)cc2c1` the value was 0.366 µM (active).
Turning to `Cc1cs/c(=N/C(=S)Nc2ccccc2)n1C`, the Potency is 1.84 µM (active).
`Cc1cc(=O)[nH]c(N/N=C/c2ccccn2)n1`: the Potency is 13 µM (active).
On the same count and under the same terms, for `O=C(O)c1ccc(N/N=C/c2ccc3ncccc3c2)cc1` the value was 0.184 µM (active); for `S=C(Nc1ccccc1)Nc1nc2ccccc2n1CCOc1ccc(Br)cc1`, “inactive”; for `Cc1ccc2cc(C#N)c(NCc3ccco3)nc2c1`, “inactive”.
The same measure, in the same setting: with `CCN(CC)C(=O)CSC(=Nc1ccccc1F)NC#N` the figure was 14.6 µM (active).
For `CC(=O)c1cccc(NC(=O)c2sc(Cl)nc2C)c1`, the Potency result was “inactive”.
Still for that read-out and setting: for `Cc1ccc(C(=O)Nc2cnc3sc(C)nn3c2=O)cc1` the value was 6.51 µM (active).

The record behind these values is PubChem BioAssay AID624305 (National Center for Advancing Translational Sciences (NCATS), 2012).
